Experimental data reported in the supplement of paper PMC11732987, “Enantioselective OTUD7B fragment discovery through chemoproteomics screening and high-throughput optimisation” (Communications Chemistry, 2025).

Experiments:
Assay in all cases: log2 ratio of Biotin-Ahx-Ub-VS probe labelling (fragment/DMSO); higher = less target engagement (more negative = stronger competition), active = hit call of the paper (q ≤ 0.05, log2 ratio ≤ -1)
Details in all cases: compound concentration: 200 uM; treatment time: 3 h
USP34 = USP34 (UniProt Q70CQ2)
Chain of USP34 (Q70CQ2 whole entry, the tested form may be a part): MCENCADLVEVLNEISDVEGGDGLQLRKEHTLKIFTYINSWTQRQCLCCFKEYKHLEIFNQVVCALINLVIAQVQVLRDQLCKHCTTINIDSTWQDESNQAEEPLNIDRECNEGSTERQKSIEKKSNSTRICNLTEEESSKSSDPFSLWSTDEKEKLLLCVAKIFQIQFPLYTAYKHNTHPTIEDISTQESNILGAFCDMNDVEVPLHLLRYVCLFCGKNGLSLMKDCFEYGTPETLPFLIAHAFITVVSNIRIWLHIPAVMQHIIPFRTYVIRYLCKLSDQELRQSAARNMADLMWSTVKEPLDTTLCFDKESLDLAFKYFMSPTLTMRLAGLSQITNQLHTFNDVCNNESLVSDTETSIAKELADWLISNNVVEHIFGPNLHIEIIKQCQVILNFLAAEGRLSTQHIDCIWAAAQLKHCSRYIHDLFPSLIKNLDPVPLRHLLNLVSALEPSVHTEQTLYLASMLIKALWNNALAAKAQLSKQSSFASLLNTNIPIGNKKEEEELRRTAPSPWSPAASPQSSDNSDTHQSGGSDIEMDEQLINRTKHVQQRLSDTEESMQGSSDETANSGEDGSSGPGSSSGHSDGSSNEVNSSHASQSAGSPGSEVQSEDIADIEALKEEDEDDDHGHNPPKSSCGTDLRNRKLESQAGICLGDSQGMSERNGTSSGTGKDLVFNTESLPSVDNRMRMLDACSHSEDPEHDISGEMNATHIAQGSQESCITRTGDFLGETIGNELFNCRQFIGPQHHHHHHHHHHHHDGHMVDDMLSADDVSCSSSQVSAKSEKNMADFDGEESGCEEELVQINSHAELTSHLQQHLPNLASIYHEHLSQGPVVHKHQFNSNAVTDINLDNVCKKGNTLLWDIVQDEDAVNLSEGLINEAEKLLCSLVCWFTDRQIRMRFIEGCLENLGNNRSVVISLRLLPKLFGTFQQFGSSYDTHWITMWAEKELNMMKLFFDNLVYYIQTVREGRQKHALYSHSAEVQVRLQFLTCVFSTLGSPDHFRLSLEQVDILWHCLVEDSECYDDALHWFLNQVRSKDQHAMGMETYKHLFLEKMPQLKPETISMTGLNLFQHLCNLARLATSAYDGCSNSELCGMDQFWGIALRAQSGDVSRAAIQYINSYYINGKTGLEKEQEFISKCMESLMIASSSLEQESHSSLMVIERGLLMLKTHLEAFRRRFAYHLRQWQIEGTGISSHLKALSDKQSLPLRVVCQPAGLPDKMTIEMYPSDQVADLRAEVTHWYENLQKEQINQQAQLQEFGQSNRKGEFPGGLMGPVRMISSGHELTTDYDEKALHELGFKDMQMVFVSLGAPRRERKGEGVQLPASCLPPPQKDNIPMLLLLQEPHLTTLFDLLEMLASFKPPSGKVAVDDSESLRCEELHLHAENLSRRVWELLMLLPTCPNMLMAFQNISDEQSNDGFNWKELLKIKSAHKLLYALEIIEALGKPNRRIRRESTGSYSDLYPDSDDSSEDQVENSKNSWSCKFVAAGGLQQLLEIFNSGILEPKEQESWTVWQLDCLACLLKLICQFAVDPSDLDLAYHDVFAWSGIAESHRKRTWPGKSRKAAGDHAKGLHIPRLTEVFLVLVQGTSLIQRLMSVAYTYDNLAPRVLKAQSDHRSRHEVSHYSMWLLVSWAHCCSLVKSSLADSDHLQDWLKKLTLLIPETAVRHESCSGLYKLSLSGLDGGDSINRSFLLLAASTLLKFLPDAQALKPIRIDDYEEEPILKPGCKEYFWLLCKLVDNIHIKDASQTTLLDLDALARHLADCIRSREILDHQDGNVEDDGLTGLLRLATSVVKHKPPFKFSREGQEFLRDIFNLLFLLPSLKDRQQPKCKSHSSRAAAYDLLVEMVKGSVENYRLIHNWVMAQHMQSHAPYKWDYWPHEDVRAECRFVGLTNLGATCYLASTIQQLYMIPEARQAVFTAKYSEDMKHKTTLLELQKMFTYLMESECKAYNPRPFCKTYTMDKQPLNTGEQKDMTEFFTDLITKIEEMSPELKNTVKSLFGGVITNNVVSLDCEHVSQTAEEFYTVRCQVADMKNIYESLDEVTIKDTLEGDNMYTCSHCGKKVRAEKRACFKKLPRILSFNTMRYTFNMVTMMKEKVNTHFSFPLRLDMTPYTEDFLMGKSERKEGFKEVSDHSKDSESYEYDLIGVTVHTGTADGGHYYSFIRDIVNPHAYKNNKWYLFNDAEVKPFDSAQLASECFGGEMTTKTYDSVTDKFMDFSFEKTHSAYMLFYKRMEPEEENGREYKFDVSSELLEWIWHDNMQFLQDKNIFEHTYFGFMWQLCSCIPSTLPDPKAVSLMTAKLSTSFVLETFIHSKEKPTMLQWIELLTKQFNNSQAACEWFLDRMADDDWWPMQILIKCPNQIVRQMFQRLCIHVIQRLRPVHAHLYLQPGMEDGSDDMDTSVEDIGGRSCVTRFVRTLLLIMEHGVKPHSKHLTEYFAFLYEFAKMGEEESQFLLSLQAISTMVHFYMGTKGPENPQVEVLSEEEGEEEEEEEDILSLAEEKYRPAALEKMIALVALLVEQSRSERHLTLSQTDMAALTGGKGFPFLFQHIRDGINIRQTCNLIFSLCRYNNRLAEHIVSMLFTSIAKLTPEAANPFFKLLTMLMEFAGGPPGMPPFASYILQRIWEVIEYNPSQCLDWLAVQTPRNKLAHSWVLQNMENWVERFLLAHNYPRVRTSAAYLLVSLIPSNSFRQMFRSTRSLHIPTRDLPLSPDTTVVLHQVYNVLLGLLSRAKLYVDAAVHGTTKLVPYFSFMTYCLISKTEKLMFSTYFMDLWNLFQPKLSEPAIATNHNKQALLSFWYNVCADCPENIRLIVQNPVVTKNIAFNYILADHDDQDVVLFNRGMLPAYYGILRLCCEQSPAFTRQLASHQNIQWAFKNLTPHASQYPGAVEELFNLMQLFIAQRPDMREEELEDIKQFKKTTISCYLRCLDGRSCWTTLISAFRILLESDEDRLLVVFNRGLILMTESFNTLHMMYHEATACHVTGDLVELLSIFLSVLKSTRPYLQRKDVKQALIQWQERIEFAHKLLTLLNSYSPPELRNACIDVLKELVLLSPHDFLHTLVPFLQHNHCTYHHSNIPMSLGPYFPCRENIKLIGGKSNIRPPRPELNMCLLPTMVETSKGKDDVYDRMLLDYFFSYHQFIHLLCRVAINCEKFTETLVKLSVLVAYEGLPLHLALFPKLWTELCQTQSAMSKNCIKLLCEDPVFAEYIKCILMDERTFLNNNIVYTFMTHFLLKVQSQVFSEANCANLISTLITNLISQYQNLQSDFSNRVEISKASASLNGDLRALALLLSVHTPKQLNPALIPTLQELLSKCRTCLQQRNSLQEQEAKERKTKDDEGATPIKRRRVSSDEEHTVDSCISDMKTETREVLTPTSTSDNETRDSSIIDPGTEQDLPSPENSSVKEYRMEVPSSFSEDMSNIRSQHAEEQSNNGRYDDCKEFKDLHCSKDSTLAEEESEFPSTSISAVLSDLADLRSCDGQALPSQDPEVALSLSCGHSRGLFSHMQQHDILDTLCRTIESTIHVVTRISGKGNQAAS
Summary of the method: (§1)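 Each value is an average log2 ratio of fragment to vehicle, tested by unpaired t-test. The underlying Spectronaut label-free quantities were global-median-normalised, and only proteins with ≥2 unique peptides were included. Triplicate HEK293T lysate samples (495 µg) were exposed to fragment at 200 µM or vehicle for 3 h, then to Biotin-Ahx-Ub-VS at 0.5 µM final for 1 h, before NeutrAvidin enrichment of labelled DUBs, LysC and trypsin digestion, and diaPASEF LC-MS/MS.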

USP36 = molecular target: T1, USP36 (UniProt Q9P275)
T1 sequence (whole entry): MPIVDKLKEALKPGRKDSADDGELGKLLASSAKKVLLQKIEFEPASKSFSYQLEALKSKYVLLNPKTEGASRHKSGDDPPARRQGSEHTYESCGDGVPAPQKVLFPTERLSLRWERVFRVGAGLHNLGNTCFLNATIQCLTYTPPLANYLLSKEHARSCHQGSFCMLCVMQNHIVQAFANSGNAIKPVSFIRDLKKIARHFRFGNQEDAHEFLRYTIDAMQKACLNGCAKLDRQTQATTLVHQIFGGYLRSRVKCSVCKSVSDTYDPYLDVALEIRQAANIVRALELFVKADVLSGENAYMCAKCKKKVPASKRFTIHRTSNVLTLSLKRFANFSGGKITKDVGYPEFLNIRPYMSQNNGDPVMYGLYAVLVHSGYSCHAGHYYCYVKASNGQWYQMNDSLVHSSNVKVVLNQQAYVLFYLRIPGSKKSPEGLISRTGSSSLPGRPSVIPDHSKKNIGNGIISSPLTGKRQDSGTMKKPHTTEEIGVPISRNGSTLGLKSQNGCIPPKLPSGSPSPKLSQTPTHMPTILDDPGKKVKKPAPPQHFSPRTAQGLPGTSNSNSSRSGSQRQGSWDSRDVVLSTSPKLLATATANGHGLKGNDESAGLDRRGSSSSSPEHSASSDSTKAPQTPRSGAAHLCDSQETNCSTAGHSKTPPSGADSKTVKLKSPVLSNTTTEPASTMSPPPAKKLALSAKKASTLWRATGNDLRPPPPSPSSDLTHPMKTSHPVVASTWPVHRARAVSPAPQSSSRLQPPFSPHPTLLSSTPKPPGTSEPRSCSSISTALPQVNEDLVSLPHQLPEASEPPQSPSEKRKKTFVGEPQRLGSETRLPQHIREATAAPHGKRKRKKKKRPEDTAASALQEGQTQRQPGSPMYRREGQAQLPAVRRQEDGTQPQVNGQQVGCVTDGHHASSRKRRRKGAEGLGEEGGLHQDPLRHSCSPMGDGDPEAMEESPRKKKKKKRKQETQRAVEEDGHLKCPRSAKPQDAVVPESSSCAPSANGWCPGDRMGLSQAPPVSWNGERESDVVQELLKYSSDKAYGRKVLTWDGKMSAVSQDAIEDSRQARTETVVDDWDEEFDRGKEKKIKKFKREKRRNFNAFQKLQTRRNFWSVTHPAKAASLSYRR
Summary of the method: as §1

USP38 = molecular target: T2, USP38 (UniProt Q8NB14)
T2 sequence (whole entry): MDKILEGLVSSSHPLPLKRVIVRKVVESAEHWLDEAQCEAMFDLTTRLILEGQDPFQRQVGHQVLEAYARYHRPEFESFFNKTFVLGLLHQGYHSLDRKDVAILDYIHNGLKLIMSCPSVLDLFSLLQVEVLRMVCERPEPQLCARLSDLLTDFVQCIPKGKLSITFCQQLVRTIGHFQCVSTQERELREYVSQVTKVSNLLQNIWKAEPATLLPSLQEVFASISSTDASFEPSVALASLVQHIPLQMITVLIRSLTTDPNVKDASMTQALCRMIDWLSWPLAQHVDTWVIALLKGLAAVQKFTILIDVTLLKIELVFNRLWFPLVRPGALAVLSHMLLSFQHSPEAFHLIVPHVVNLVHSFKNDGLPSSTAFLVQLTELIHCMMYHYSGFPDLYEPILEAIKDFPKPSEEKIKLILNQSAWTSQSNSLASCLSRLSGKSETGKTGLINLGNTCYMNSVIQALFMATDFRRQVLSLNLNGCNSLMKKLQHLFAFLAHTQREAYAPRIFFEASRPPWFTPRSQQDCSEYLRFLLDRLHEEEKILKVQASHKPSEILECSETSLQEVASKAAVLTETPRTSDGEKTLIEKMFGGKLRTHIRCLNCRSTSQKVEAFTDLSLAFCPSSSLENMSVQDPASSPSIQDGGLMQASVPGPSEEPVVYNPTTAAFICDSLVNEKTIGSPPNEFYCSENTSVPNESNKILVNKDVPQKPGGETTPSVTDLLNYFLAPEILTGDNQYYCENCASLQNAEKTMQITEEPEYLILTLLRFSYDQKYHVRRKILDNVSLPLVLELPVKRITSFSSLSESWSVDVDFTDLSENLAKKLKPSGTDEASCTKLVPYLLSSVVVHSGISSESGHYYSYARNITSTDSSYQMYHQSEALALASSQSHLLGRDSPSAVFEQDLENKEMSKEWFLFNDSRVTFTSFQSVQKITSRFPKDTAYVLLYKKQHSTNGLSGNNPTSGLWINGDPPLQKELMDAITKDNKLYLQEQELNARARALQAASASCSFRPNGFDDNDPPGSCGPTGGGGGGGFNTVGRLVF
Summary of the method: as §1

USP39 = molecular target: T3, USP39 (UniProt Q53GS9)
T3 sequence (whole entry): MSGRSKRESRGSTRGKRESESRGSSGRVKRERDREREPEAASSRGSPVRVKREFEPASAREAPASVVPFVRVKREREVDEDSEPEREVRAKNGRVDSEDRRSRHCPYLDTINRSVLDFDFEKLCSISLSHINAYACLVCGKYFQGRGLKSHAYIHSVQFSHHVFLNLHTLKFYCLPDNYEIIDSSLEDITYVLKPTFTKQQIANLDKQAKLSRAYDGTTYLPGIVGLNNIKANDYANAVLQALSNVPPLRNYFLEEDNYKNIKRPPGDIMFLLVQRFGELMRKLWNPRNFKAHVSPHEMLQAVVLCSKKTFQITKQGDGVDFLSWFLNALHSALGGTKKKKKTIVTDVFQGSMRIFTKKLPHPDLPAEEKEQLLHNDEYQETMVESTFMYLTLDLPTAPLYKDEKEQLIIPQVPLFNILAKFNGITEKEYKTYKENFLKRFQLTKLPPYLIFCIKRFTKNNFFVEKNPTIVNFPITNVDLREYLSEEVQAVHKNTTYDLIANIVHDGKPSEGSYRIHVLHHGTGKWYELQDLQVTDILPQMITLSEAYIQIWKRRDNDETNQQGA
Summary of the method: as §1

USP4 = molecular target: T4, USP4 (UniProt Q13107)
T4 sequence (whole entry): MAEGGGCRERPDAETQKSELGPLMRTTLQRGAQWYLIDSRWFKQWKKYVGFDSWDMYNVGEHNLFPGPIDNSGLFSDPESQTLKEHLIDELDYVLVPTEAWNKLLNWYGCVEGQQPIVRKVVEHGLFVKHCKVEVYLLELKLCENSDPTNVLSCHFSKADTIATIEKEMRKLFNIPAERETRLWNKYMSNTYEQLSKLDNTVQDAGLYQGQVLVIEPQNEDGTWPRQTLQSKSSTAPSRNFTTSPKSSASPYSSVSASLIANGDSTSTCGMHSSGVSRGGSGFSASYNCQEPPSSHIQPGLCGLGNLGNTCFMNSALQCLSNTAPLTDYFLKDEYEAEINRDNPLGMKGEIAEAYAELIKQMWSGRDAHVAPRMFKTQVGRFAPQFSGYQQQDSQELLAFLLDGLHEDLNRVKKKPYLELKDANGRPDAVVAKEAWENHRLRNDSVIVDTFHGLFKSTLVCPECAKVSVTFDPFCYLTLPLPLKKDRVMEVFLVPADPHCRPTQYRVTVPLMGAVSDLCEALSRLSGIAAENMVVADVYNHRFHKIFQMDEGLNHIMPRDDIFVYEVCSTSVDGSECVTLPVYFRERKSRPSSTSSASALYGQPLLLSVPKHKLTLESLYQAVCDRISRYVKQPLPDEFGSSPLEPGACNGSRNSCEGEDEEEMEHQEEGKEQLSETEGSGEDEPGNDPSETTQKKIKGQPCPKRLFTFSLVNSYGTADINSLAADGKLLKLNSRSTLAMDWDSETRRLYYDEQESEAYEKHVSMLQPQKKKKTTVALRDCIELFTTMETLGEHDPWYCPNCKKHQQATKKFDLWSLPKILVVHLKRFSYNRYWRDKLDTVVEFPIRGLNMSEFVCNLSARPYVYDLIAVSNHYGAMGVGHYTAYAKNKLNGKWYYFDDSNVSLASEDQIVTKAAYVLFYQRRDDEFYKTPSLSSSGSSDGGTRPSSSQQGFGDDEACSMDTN
Summary of the method: as §1

Measured: log2 ratio of Biotin-Ahx-Ub-VS probe labelling

O=C(CCl)N1CCC(c2nc3ccccc3o2)CC1
inactive: USP34 -0.0485 | USP36 -0.24 | USP38 -0.183 | USP39 0.016 | USP4 -0.231
